The record followed here is PubChem BioAssay (NCATS).

Results filed as inconclusive are left out. The source made the active and inactive calls. Calls come from the whole dose curve; as a rule, active = well fitted activation curve with a large enough effect in the signal ratio; inconclusive = small, poorly fitted or top-dose-only effect, or effect the other way, or a change in a side signal; inactive = flat fitted curve, though single readings scatter; the % refers to the signal ratio.
Potency is the fitted concentration of half-maximal effect.

The experiment is described as follows: qHTS assay for small molecule agonists of the antioxidant response element (ARE) signaling pathway (AID 651741). For activation: % of control where 0% means no effect. The following applies: HepG2 ARE-bla reporter, beta-lactamase FRET ratio, 16 h; series mostly up to 96 µM; activation: at the top concentration. An excerpt:
National Center for Advancing Translational Sciences [NCATS]
NIH Chemical Genomics Center [NCGC]
U.S. Environmental Protection Agency [EPA]
National Institutes of Environmental Health Sciences [NIEHS]
National Toxicology Program [NTP]
Oxidative stress has been implicated in the pathogenesis of a variety of diseases ranging from cancer to neurodegeneration. The antioxidant response element (ARE) signaling pathway plays an important role in the amelioration of oxidative stress. The CellSensor ARE-bla HepG2 cell line (Invitrogen) can be used for analyzing the Nrf2/antioxidant response signaling pathway. Nrf2 (NF-E2-related factor 2) and Nrf1 are transcription factors that bind to AREs and activate these genes. The CellSensor ARE-bla Hep G2 cell line contains a beta-lactamase reporter gene under control of the Antioxidant Response Element (ARE) stably integrated into HepG2 cells. The activation of the report gene under culture conditions can be detected by fluorescence intensity. This cell line can be used to screen chemicals in a 1536-well plate format and to identify agonists that induce oxidative stress.
The ARE-bla cells were dispensed at 2,000 cells/5 ul/well in 1536-well black wall/clear bottom plates using a Multidrop dispenser. After the assay plates were incubated at a 37 C/5% CO2 incubator for 5 hours, 23 nL of compounds dissolved in DMSO, positive controls or DMSO only was transferred to the assay plate by a pin tool. The plates were incubated at 37 C for 16 hours. After 1 uL of LiveBLAzer B/G FRET substrate was added using a Flying Reagent Dispenser, the plates were incubated at room temperature for 2 hours, and fluorescence intensity was measured by an Envision plate reader.
On to `O=c1[nH][nH]c(=O)c2cc([N+](=O)[O-])ccc12`, for which the “activation” value was 4.3% (inactive). In the case of `CC/C=C1/OC(=O)c2ccccc21`, the “activation” value was 5.38% (inactive). Consider `CC(=O)Nc1ccc(C)cc1`, for which the “activation” value was -1.15% (inactive). As to `Nc1cccc(S(=O)(=O)O)c1`, the “activation” value is 1.36% (inactive). As for `CCOCCO`, the “activation” value is -1.95% (inactive). Consider `Cc1ccc2nc(-c3ccc(N)cc3)sc2c1S(=O)(=O)O`, for which the Potency is 42.2 µM (active). Regarding `Cc1cscn1`, the “activation” value was -1.11% (inactive). Take `Cc1ccc2ncccc2c1`: the “activation” value was -1.68% (inactive).

As for `CC(=O)c1ccccn1`, the “activation” value is 2.76% (inactive). In the case of `CC1CCC2CC1C2(C)C` (stereo not given), the “activation” value was 2.79% (inactive).

Take `CCNc1cc(O)ccc1C`: the Potency was 59.6 µM (active). For `O=C(O)c1cccc(Cl)c1Cl`, the “activation” value is 0.0269% (inactive). In the case of `NC(=S)NNC(N)=S`, the Potency entry is “inactive”.

As for `COC(=O)CCC(=O)OC`, the “activation” value is 5.72% (inactive). For `COC(=O)CC#N`, the “activation” value was 3.25% (inactive). Consider `Cc1ccc(S(=O)(=O)NC2CCCCC2)cc1`, for which the “activation” value is 4.82% (inactive).

Consider `CC(CCl)OC(C)CCl` (stereo not given), for which the “activation” value was 0.181% (inactive). As for `CCCCCCC=O`, the “activation” value was -0.959% (inactive). As to `O=C(O)c1cccc([N+](=O)[O-])c1`, the “activation” value is 4.59% (inactive). For `O=Cc1c(Cl)cccc1Cl`, the “activation” value is -1.72% (inactive). For `CC(=O)OC(C)=O`, the “activation” value was 4.42% (inactive).

Regarding `CC(C)c1ccccc1`, the “activation” value was -3.04% (inactive). For the molecule `O=C(Cl)c1c(Cl)cccc1Cl`, the “activation” value is 2.03% (inactive).

As to `Fc1ccccc1`, the “activation” value was 3.83% (inactive). In the case of `C=C(C)C(=O)OC`, the “activation” value was 7.56% (inactive).

With `O=[N+]([O-])c1ccc2nc[nH]c2c1`, the “activation” value was 8.12% (inactive). Consider `CCNS(=O)(=O)c1ccc(C)cc1`, for which the “activation” value was 1.46% (inactive). Consider `CC(=O)c1ccccc1[N+](=O)[O-]`, for which the “activation” value was 5.38% (inactive).

With `Cc1ccc(C)c(O)c1`, the “activation” value is 1.4% (inactive). As to `c1ccc(Nc2ccccc2)cc1`, the Potency result is “inactive”. With `CC(C)C=O`, the “activation” value is -0.735% (inactive). `C=CCCCC`: the “activation” value was 6.27% (inactive). Regarding `Cc1cccc2sc(N)nc12`, the Potency was 15 µM (active). Turning to `CSCCC=O`, the “activation” value was 3.79% (inactive). `COC(=O)CS`: the “activation” value is 9.25% (inactive).

Consider `NCCCCCCN`, for which the “activation” value was 5.15% (inactive).

As to `CCCCCCCCN`, the “activation” value was -1.22% (inactive). For the molecule `CCCCC/C=C/C=C/C=O`, the Potency is 48.6 µM (active). Consider `Cc1cc([N+](=O)[O-])ccc1N`, for which the “activation” value is 3.91% (inactive).

As for `NS(=O)(=O)O`, the “activation” value was 0.573% (inactive).
